# Measurements as given in the antibiotic and cytotoxicity screens of Wong et al. (2023).
# In all, about 39,000 compounds went through this assay and about 3,300 (8.5%) were called active. This excerpt belongs to a sample that is enriched for actives.
# Tested on: HepG2
# Test: cytotoxicity call (relative viability < 0.9)
# Conditions: 10 µM
row,SMILES,cytotoxicity call
1,COc1cc(S(C)(=O)=O)ccc1Nc1nc2ccc(-c3ccc(NC(=O)[C@H](C)c4ccc(F)cc4)cc3)cn2n1,inactive
2,Nc1cc2[nH]cnc2c(O)n1,inactive
3,Oc1ccc(Cl)c2cccnc12 [listing 1 of 2 here],active
4,C[C@H](CO)N1C[C@H](C)[C@@H](CN(C)CC2CCCCC2)Oc2ccc(NC(=O)Nc3ccc(C(F)(F)F)cc3)cc2C1=O,inactive
5,CN1CCN2c3ccccc3Cc3ccccc3C2C1.Cl (stereo not drawn),inactive
6,C[C@@H]1CCCCO[C@@H](CN(C)CC2CC2)[C@H](C)CN([C@@H](C)CO)C(=O)c2cc(NC(=O)Nc3cccc4ccccc34)ccc2O1,inactive
7,Cc1noc(C)c1NC(=O)N(C)C[C@H]1Oc2ccc(NS(=O)(=O)c3ccccc3)cc2CC(=O)N([C@@H](C)CO)C[C@@H]1C,inactive
8,COc1ccc(NC(=O)N(C)C[C@@H]2Oc3ncc(C#C[C@H](C)O)cc3C(=O)N([C@@H](C)CO)C[C@H]2C)cc1,inactive
9,O=C1N[C@H]2[C@@H]1[C@@H]1C=C[C@H]2C1,inactive
10,C=CC[C@@H](CC(=O)N[C@H](CO)Cc1ccccc1)C(=O)N[C@H](C)COC(=O)[C@H](CC=C)CC(=O)OC(C)(C)C,inactive
11,COc1ccc(COCC23Oc4ccccc4[C@H]([C@H]2CO[Si](C)(C)C(C)(C)C)n2c(c4ccccc4c(-c4ccccc4)c2=O)N3C)cc1,active
12,C[C@H](CO)N1C[C@H](C)[C@@H](CN(C)C(=O)Nc2cccc3ccccc23)OCCCC[C@H](C)Oc2ccc(NC(=O)Nc3ccccc3)cc2C1=O,inactive
13,C[C@H](CO)N1C[C@H](C)[C@@H](CN(C)S(C)(=O)=O)Oc2ccc(NC(=O)Cn3cnnn3)cc2C1=O,inactive
14,C[C@H]1CN([C@@H](C)CO)C(=O)c2cccc(NC(=O)c3ccc(-c4nccs4)cc3)c2O[C@@H]1CN(C)C(=O)Nc1cccc2ccccc12,inactive
15,C[C@H]1CCCCO[C@H](CN(C)CC2CCCCC2)[C@@H](C)CN([C@@H](C)CO)C(=O)c2cc(NS(=O)(=O)c3ccc(Cl)cc3)ccc2O1,inactive
16,COc1ccc(NC(=O)Nc2ccc3c(c2)C(=O)N([C@@H](C)CO)C[C@H](C)[C@@H](CN(C)Cc2ccccc2)OCCCC[C@@H](C)O3)cc1,inactive
17,COC(=O)CCC(C)C1CCC2C3CCC4CC(O)CCC4(C)C3CC(O)C12C (stereo not drawn),inactive
18,C[C@@H]1CN([C@H](C)CO)C(=O)c2cc(NS(C)(=O)=O)ccc2O[C@H]1CN(C)Cc1ccc(C(F)(F)F)cc1,inactive
19,C=CCN1C(=O)[C@@]2(O[C@@H](CCO)[C@H]([Si](C)(C)F)[C@H]2C)c2cc(N3C(=O)c4cccc5cccc3c45)ccc21,inactive
20,C[C@@H]1CCCCO[C@H](CN(C)C(=O)Nc2cccc3ccccc23)[C@@H](C)CN([C@H](C)CO)C(=O)c2cc(NS(=O)(=O)c3cccs3)ccc2O1,inactive
21,C[C@@H]1CCCCO[C@@H](CN(C)C(=O)c2ccccc2)[C@@H](C)CN([C@H](C)CO)C(=O)c2cc(NC(=O)Nc3cccc4ccccc34)ccc2O1,inactive
22,C[C@@H]1CN([C@H](C)CO)C(=O)Cc2cc(NC(=O)Nc3ccccc3)ccc2O[C@@H]1CN(C)Cc1ccc(C(F)(F)F)cc1,active
23,Oc1ccc(Cl)c2cccnc12 [listing 2 of 2 here],active
